An excerpt weighted towards active compounds, which were near 0.81% of everything screened.
TRPML1 agonist – qHTS for Agonists of the Human Mucolipin Transient Receptor Potential 1 (TRPML1); AID 624414, 2012; activation, % (concentration not given with the values); TRPML1-expressing cells, Ca2+ dye fluorescence, FDSS; Mucolipin-1 (Homo sapiens), Q9GZU1; actives 0.12% (n = 410,000); in the data active means activation above about 50%; inconclusive means mostly about 30% to 49%; further: 0% is about no effect
Target sequence (Q9GZU1 whole entry, looked up): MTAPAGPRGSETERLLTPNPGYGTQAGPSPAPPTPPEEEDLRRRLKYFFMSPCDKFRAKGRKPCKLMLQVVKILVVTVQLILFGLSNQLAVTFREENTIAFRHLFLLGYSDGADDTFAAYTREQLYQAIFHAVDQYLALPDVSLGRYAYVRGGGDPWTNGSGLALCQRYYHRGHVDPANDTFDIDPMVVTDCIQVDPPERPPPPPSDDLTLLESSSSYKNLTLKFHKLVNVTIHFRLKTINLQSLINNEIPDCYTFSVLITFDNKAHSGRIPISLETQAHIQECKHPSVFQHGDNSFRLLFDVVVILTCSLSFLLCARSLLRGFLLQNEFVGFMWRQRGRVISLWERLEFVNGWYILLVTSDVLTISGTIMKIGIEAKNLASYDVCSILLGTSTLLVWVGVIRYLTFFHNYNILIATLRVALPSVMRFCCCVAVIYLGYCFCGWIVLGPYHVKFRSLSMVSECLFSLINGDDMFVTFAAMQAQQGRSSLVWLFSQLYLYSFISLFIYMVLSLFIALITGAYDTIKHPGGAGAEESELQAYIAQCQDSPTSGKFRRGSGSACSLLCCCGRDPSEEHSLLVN
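In this qHTS format, compounds were pin-transferred onto Ca8-dye-loaded TRPML1-DL cells induced with Tet overnight, and intracellular Ca2+ fluorescence was recorded kinetically for 110 s after a 10 s baseline. A subsequent 4uM final 54-4 (EC80) addition followed by a second 110 s read served as the antagonist phase.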
TRHR ag – qHTS for Small Molecule Agonists and Allosteric Enhancers of Human TRH Receptor: Primary Screen for Agonists. Thyrotropin-releasing hormone receptor (Homo sapiens), P34981. TRHR cells, calcium flux fluo-8, FDSS agonist mode. activation, % at 2 µM. actives 0.18% (n = 360,000); in the data active means activation above about 30%; further: 0% is about no effect
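Read-out: compound-evoked intracellular calcium rise in TRHR cells, fluo-8 dye, kinetic FDSS fluorescence at 1 s/cycle following a 10-cycle baseline. Cells cultured overnight before dye loading (30 min–1.5 h, RT).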
TRPML1 inh – qHTS for Inhibitors of the Human Mucolipin Transient Receptor Potential 1 (TRPML1) | Mucolipin-1 (Homo sapiens), Q9GZU1 | TRPML1-inducible cells, Ca2+ dye fluorescence, FDSS; hits give low values; inhibition of EC80 agonist-evoked calcium signal | activity change, negative = inhibition, % (concentration not given with the values) | actives 0.02% (n = 390,000); in the data active means activity change below about -50%; inconclusive means between about -30% and that limit;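 further: stimulus is agonist 54-4 at its EC80 concentration; on the % scale 0 is the no-effect control and ±100 the full control effect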
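TRPML1-DL cells, Tet-induced overnight (~16 h, 37 °C) at 1,500 cells/well, were loaded with Ca8 no-wash dye plus quencher for 45-90 min at room temperature. Compounds were pinned during FDSS kinetic reading; agonist 54-4 at EC80 (4 uM final) then added.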
PTAP TSG101 blk – qHTS Assay for Iinhibitors of HIV-1 Budding by Blocking the Interaction of PTAP/TSG101. Tumor susceptibility gene 101 protein (Homo sapiens), Q99816. Fluorescence polarization, FITC-PTAP peptide / Tsg101 binding. Potency, µM (series often up to 115 µM), for the others: at the highest dose activity change, negative = inhibition, usual class: inhibitors. 340,000 tested, under 10 active. AID 493005, 2010; active means well fitted inhibition curve with a large enough effect in the main read-out, with a control signal flat, not every such curve was filed as active; inconclusive means small, poorly fitted or top-dose-only effect, or effect the other way, or a change in a side signal; inactive means no such curve, though single readings can be large or run the other way; further: potency means the concentration at half of the fitted maximal effect; % of control where 0% means no effect
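FP read-out: FITC-PTAP peptide, 50 nM final, binding Tsg101 binding domain, 10 uM final; 20 min, r.t.; 10 mM HEPES pH 7.5, 0.15 M NaCl, 0.01% Tween 20, 3 mM EDTA, 0.1 mM TCEP.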
TRHR enhancer – qHTS for Small Molecule Agonists and Allosteric Enhancers of Human TRH Receptor: Primary Screen for Enhancers; TRHR cells, fluo-8 calcium fluorescence, EC20 TRH enhancement; enhancement, % at 2 µM; actives 0.66% (n = 360,000); AID 493056, 2011; in the data active means enhancement above about 30%; further: 0% is about no effect
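Enhancer read-out: after compound pinning and an initial kinetic agonist-mode read, an EC20 of TRH (10 nM final) was injected and fluo-8 calcium signal (Ex 480/Em 530) followed at 1 s/cycle for 100 cycles in TRHR-expressing cells.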
* hit, by the source's call; ? = inconclusive; . = no result shown.

SMILES	TRPML1 agonist	TRHR ag	TRPML1 inh	PTAP TSG101 blk	TRHR enhancer
CCc1ccc2nc3n[nH]c(N)c3cc2c1	-1	-1	-6	-3%	6
Nc1cc(N)cc(N)c1	0	.	.	.	.
O=C(C[n+]1ccccc1Br)c1ccc(Cl)cc1	-1	.	.	.	.
O=C(NCc1ccccc1)c1noc2c1CCCCC2	0	0	2	.	-1
COc1ccccc1N1CCN(C(=O)c2cc3cc(Br)ccc3oc2=O)CC1	0	-1	10	1%	-8
O=C(O)c1ccc2c(=O)[nH]c(CN3CCOCC3)nc2c1	-1	-1	-9	-2%	-4
COc1ccc(NC(=O)CN(c2ccccc2C)S(C)(=O)=O)c(OC)c1	1	0	-9	-1%	31*
Cc1ccc(C)c(OCc2cc(C(=O)NC3CCN(Cc4ccccc4)CC3)no2)c1	0	2	4	-4%	7
CCSc1nc(C)c(C)c(=O)[nH]1	2	-1	1	-5%	8
CC(C)(C)C(=O)NC(=S)NNC(=O)C(c1ccccc1)c1ccccc1	.	99*	.	0%	1
COc1ccc(NS(=O)(=O)c2ccc(N3CCCC3)c(NC(=S)Nc3cccc(C)c3C)c2)cc1	0	0	-1	-2%	-9
Nc1ccc2nc(-c3ccccc3)c(-c3ccccc3)nc2c1	21	32*	-12	?	19
COc1cc(OC)c(/C=C2\SC(=O)N(CC(=O)Nc3ccccc3F)C2=O)c(OC)c1	.	0	.	-2%	-4
CN(C1CCS(=O)(=O)C1)S(=O)(=O)c1ccccc1 (configuration not stated)	1	-1	12	-1%	30*
COc1ccc(Cl)cc1NC(=O)NC1CCCCC1	2	-1	-7	-1%	32*
COc1ccc(Cn2c(CO)cnc2SCC(=O)Nc2cccc(NC(C)=O)c2)cc1	1	0	-14	-3%	32*
COCC1CCCN(Cc2cn(-c3ccccc3F)nc2-c2cc(C)sc2C)C1 (configuration not stated)	0	1	-2	0%	32*
Cn1c(SCC(=O)NCc2ccco2)nnc1-c1ccccc1	0	0	29	2%	0
COC(=O)c1ccc(/C=C/C(=O)c2ccc(OC)c(OC)c2)cc1	-1	0	-1	-6%	36*
COc1ccccc1NC(=S)NCc1ccccn1	0	0	-10	-1%	0
CN1/C(=C\C=C2/SC(=S)NC2=O)C(C)(C)c2ccccc21	85*	83*	-2	?	1
O=C1S/C(=C\c2ccc(N3CCOCC3)o2)C(=O)N1c1ccccc1	57*	63*	-5	?	9
O=C(O)c1cc2cccc([N+](=O)[O-])c2[nH]1	-1	.	.	.	.
O=C1NC(=Nc2ccccc2Cl)S/C1=C\c1cc([N+](=O)[O-])ccc1O	9	8	-20	?	0
C[n+]1ccc(/C=C/c2ccc([N+](C)(C)C)cc2)c2ccccc21	-1	.	.	.	.
SMILES	TRPML1 agonist	TRHR ag	TRPML1 inh	PTAP TSG101 blk	TRHR enhancer
O=C(Nc1nc2ccc(F)cc2s1)C1CC(=O)N(c2ccc3c(c2)OCCO3)C1 (configuration not stated)	1	0	-4	0%	-5
Cc1[nH]c2ccccc2c1C(c1c[nH]c2ccccc12)c1c(C)[nH]c2ccccc12	3	.	.	.	.
Cc1nn(CCCC(=O)NCc2ccc(F)cc2)c(C)c1[N+](=O)[O-]	2	-1	-12	0%	30*
Cn1nnnc1Sc1ncnc2scc(-c3ccccc3F)c12	.	-1	.	.	5
COc1ccc(-c2nc3ccc(NC(=O)COC(C)=O)cc3c(=O)n2Cc2ccccc2)cc1COc1ccc(NC(C)=O)cc1	0	.	.	.	.
CCN(CC)c1ccc(/C=C2/C(=O)c3ccc(C(=O)O)cc3C2=O)cc1	65*	188*	-19	?	41*
CCN(N=O)c1ccc(/C=C/c2ccnc3ccccc23)cc1	2	.	.	.	.
Cn1nnnc1Sc1ncnc2scc(-c3ccc(C(=O)OC(C)(C)C)cc3)c12	.	0	.	.	4
CCN(CC)c1nc(C=Cc2ccc(N(C)C)cc2)c2nccnc2n1	64*	.	-3	.	.
O=C(CC1Sc2ncnn2C1=O)Nc1ccccc1 (configuration not stated)	0	-1	-2	.	30*
O=C(Nc1ccccc1F)c1cnn2c1NC(=C1CC1)C=C2C(F)F	-1	.	.	.	.
COc1ccc(/C=C2/SC(=S)N(Cc3ccccc3)C2=O)cc1O	.	-1	.	-2%	-7
CN(C)c1ccc(/C=C/c2cc[n+]([O-])cc2)cc1	.	61*	.	.	2
COc1cc(OC)c(OC)cc1CN1CCCC(C(=O)N2CCCC2)C1 (configuration not stated)	-2	1	19	-7%	6
C=CCC1NS(=O)(=O)OC2CCCC12 (configuration not stated)	0	0	-3	.	37*
Cc1ccc(S(=O)(=O)Nc2ncnc3sc(C)c(C)c23)cc1	1	0	2	0%	-1
O=C1OCC(CO)(CO)N=C1NNc1ccccc1Cl	0	1	13	-8%	31*
O=C(Nc1ccc(O)cc1C(=O)O)c1ccc2c(c1)C(=O)N(Cc1ccco1)C2=O	2	-1	-6	-1%	2
CCCC1O[C@@H]2C[C@H]3[C@@H]4CCC5=CC(=O)C=C[C@]5(C)[C@H]4[C@@H](O)C[C@]3(C)[C@]2(C(=O)CO)O1 (some centres not stated)	1	1	3	0%	33*
Cc1cnc2c(C)ccc(C)c2c1/C=C/c1ccc(N(C)C)cc1	0	.	.	.	.
CCCCCCC[n+]1ccc(/C=C/c2c[nH]c3ccccc23)cc1	63*	.	.	.	.
Cc1cc(=O)oc2cc(NC(=O)C(CCCN=C(N)N)NC(=O)OCc3ccccc3)ccc12 (configuration not stated)	0	-1	-52*	-2%	-5
O=C1[C@H]2[C@@H](C(=O)N1c1cccc3ccccc13)C1(C(=O)c3ccccc3C1=O)N1CCC[C@@H]21	1	-1	15	-2%	34*
CSc1nnc(N2C(=O)C(O)=C(C(=O)c3ccco3)C2c2ccc(F)cc2)s1 (configuration not stated)	0	36*	-10	-7%	3
Cc1ccc(Cl)cc1N1CCN(C(=O)c2cc3ccc4cccnc4c3[nH]2)CC1	2	-1	-4	.	30*
CN1CCc2c(sc3c2C(=O)NC(c2ccc(OC(=O)c4ccc(Cl)cc4)cc2)N3)C1 (configuration not stated)	13	71*	19	.	1
Cc1ccc(C)c(N2CCN(C(=O)c3cnn(C(C)(C)C)c3C3CCN(C(=O)OC(C)(C)C)CC3)CC2)c1	51*	17	-26	.	-12

Screens deposited in PubChem by National Center for Advancing Translational Sciences (NCATS).
